In the supplement of paper PMC8728848:
This excerpt belongs to a sample that is enriched for the strongest signals.

Assays:
Assay in all cases: glycan array binding signal (z-score within array); higher = stronger binding
Conditions in all cases: glycan notation: IUPAC condensed, linker removed
Fuc(a1-2)Gal = target: Fuc(a1-2)Gal
Summary of the method: (§1)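 From the Consortium for Functional Glycomics database, 3228 arrays were curated, keeping only those whose protein sequence was available. Binding is given as a within-array Z-score averaged across arrays sharing a protein sequence and across linkers. Negative Z-scores can be read as non-binding.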

[1] = target: Fuc(a1-2)Gal(b1-3)GalNAc(b1-4)[Neu5Ac(a2-3)]Gal(b1-4)Glc
Summary of the method: as §1

[2] = target: Fuc(a1-2)Gal(b1-3)GlcNAc(b1-3)[Neu5Ac(a2-6)Gal(b1-4)GlcNAc(b1-6)]Gal(b1-4)Glc
Summary of the method: as §1

[3] = target: Fuc(a1-2)[Gal(a1-3)]Gal(b1-3)GlcNAc
Summary of the method: as §1

[4] = target: Fuc(a1-2)[Gal(a1-3)]Gal(b1-4)[Fuc(a1-3)]Glc
Summary of the method: as §1

[5] = target: Fuc(a1-2)[Gal(a1-3)]Gal(b1-4)[Fuc(a1-3)]GlcNAc(b1-3)GalNAc
Summary of the method: as §1

[6] = target: Fuc(a1-3)[Gal(b1-4)]Glc6S
Summary of the method: as §1

[7] = target: Fuc(a1-3)[Gal3S(b1-4)]Glc
Summary of the method: as §1

[8] = target: Gal(a1-3)[Gal(a1-4)]Gal(b1-4)GlcNAc
Summary of the method: as §1

[9] = target: Gal(a1-4)Gal(b1-4)GlcNAc(b1-2)Man(a1-3)[Gal(a1-4)Gal(b1-4)GlcNAc(b1-2)Man(a1-6)]Man(b1-4)GlcNAc(b1-4)GlcNAc
Summary of the method: as §1

Gal(b1-2)Gal = target: Gal(b1-2)Gal
Summary of the method: as §1

[10] = target: Gal(b1-3)GlcNAc(b1-3)Gal(b1-4)GlcNAc(b1-2)Man(a1-3)[Gal(b1-3)GlcNAc(b1-3)Gal(b1-4)GlcNAc(b1-2)Man(a1-6)]Man(b1-4)GlcNAc(b1-4)GlcNAc
Summary of the method: as §1

Gal(b1-4)Glc = target: Gal(b1-4)Glc
Summary of the method: as §1

[11] = target: Gal(b1-4)GlcNAc(b1-2)[Gal(b1-4)GlcNAc(b1-4)]Man(a1-3)[GlcNAc(b1-4)][Gal(b1-4)GlcNAc(b1-2)[Gal(b1-4)GlcNAc(b1-6)]Man(a1-6)]Man(b1-4)GlcNAc(b1-4)GlcNAc
Summary of the method: as §1

[12] = target: Gal(b1-4)GlcNAc(b1-3)Gal(b1-4)GlcNAc(b1-3)Gal(b1-4)GlcNAc(b1-3)Gal(b1-4)GlcNAc(b1-3)Gal(b1-4)GlcNAc(b1-2)[Gal(b1-4)GlcNAc(b1-3)Gal(b1-4)GlcNAc(b1-3)Gal(b1-4)GlcNAc(b1-3)Gal(b1-4)GlcNAc(b1-3)Gal(b1-4)GlcNAc(b1-6)]Man(a1-6)[Gal(b1-4)GlcNAc(b1-3)Gal(b1-4)GlcNAc(b1-3)Gal(b1-4)GlcNAc(b1-3)Gal(b1-4)GlcNAc(b1-3)Gal(b1-4)GlcNAc(b1-2)Man(a1-3)]Man(b1-4)GlcNAc(b1-4)[Fuc(a1-6)]GlcNAc
Summary of the method: as §1

[13] = target: Gal(b1-4)GlcNAc(b1-3)Gal(b1-4)GlcNAc(b1-3)Gal(b1-4)GlcNAc(b1-3)Gal(b1-4)GlcNAc(b1-3)Gal(b1-4)GlcNAc(b1-3)Gal(b1-4)GlcNAc(b1-2)Man(a1-3)[Gal(b1-4)GlcNAc(b1-3)Gal(b1-4)GlcNAc(b1-3)Gal(b1-4)GlcNAc(b1-3)Gal(b1-4)GlcNAc(b1-3)Gal(b1-4)GlcNAc(b1-3)Gal(b1-4)GlcNAc(b1-2)Man(a1-6)]Man(b1-4)GlcNAc(b1-4)GlcNAc
Summary of the method: as §1

Gal3S(b1-4)Glc6S = target: Gal3S(b1-4)Glc6S
Summary of the method: as §1

Gal3S6S(b1-4)GlcNAc = target: Gal3S6S(b1-4)GlcNAc
Summary of the method: as §1

Gal3S6S(b1-4)GlcNAc6S = target: Gal3S6S(b1-4)GlcNAc6S
Summary of the method: as §1

[14] = target: GalNAc(a1-3)GalNAc(b1-3)Gal(a1-4)Gal(b1-4)Glc
Summary of the method: as §1

GalNAc(b1-3)GlcNAc = target: GalNAc(b1-3)GlcNAc
Summary of the method: as §1

GalNAc(b1-4)Gal(b1-4)Glc = target: GalNAc(b1-4)Gal(b1-4)Glc
Summary of the method: as §1

[15] = target: GalNAc(b1-4)GlcNAc(b1-3)GalNAc(b1-4)GlcNAc
Summary of the method: as §1

Glc(a1-6)Glc(a1-6)Glc = target: Glc(a1-6)Glc(a1-6)Glc
Summary of the method: as §1

GlcNAc(b1-3)Fuc = target: GlcNAc(b1-3)Fuc
Summary of the method: as §1

[16] = target: GlcNAc(b1-3)Gal(b1-4)GlcNAc(b1-3)Gal(b1-4)GlcNAc(b1-2)Man(a1-3)[GlcNAc(b1-3)Gal(b1-4)GlcNAc(b1-3)Gal(b1-4)GlcNAc(b1-2)Man(a1-6)]Man(b1-4)GlcNAc(b1-4)[Fuc(a1-6)]GlcNAc
Summary of the method: as §1

[17] = target: GlcNAc(b1-3)Gal(b1-4)GlcNAc(b1-3)Gal(b1-4)GlcNAc(b1-3)Gal(b1-4)GlcNAc(b1-3)Gal(b1-4)GlcNAc(b1-2)Man(a1-3)[GlcNAc(b1-3)Gal(b1-4)GlcNAc(b1-3)Gal(b1-4)GlcNAc(b1-3)Gal(b1-4)GlcNAc(b1-3)Gal(b1-4)GlcNAc(b1-2)Man(a1-6)]Man(b1-4)GlcNAc(b1-4)[Fuc(a1-6)]GlcNAc
Summary of the method: as §1

[18] = target: GlcNAc(b1-3)Gal(b1-4)GlcNAc(b1-6)[GlcNAc(b1-3)]Gal(b1-4)GlcNAc
Summary of the method: as §1

[19] = target: GlcNAc(b1-3)[GlcNAc(b1-6)]GalNAc
Summary of the method: as §1

[20] = target: GlcNAc(b1-4)[GlcNAc(b1-6)]GalNAc
Summary of the method: as §1

[21] = target: GlcNAc6S(b1-3)Gal(b1-4)GlcNAc
Summary of the method: as §1

[22] = target: Kdn(a2-3)Gal(b1-4)[Fuc(a1-3)]GlcNAc
Summary of the method: as §1

[23] = target: Man(a1-3)[Man(a1-6)]Man(a1-6)[Man(a1-3)]Man
Summary of the method: as §1

[24] = target: Neu5Ac(a2-3)Gal(b1-3)GlcNAc6S
Summary of the method: as §1

[25] = target: Neu5Ac(a2-3)Gal(b1-4)GlcNAc(b1-2)[Neu5Ac(a2-3)Gal(b1-4)GlcNAc(b1-6)]Man(a1-6)[Neu5Ac(a2-3)Gal(b1-4)GlcNAc(b1-2)Man(a1-3)][GlcNAc(b1-4)]Man(b1-4)GlcNAc(b1-4)GlcNAc
Summary of the method: as §1

[26] = target: Neu5Ac(a2-3)Gal(b1-4)GlcNAc(b1-3)Gal(b1-4)GlcNAc(b1-6)[Gal(b1-3)]GalNAc
Summary of the method: as §1

[27] = target: Neu5Ac(a2-3)Gal(b1-4)GlcNAc(b1-6)GalNAc
Summary of the method: as §1

[28] = target: Neu5Ac(a2-6)Gal(b1-4)GlcNAc(b1-3)Gal(b1-4)GlcNAc(b1-3)Gal(b1-4)GlcNAc(b1-2)Man(a1-3)[Neu5Ac(a2-6)Gal(b1-4)GlcNAc(b1-3)Gal(b1-4)GlcNAc(b1-3)Gal(b1-4)GlcNAc(b1-2)Man(a1-6)]GalNAc
Summary of the method: as §1

[29] = target: Neu5Ac(a2-6)Gal(b1-4)GlcNAc(b1-3)[Neu5Ac(a2-6)Gal(b1-4)GlcNAc(b1-6)]GalNAc
Summary of the method: as §1

[30] = target: Neu5Ac(a2-8)Neu5Ac(a2-3)[Gal(b1-3)GalNAc(b1-4)]Gal(b1-4)Glc
Summary of the method: as §1

[31] = target: Neu5Ac(a2-8)Neu5Gc(a2-3)Gal(b1-4)GlcNAc
Summary of the method: as §1

B1: PX9961K-bvu-480-28-480 (Bacteroides vulgatus) (protein)
chain: NKIPTTMAFRTVTDVDNAVNGLYDLMSGSGYYGAAMFAYGDMKGDDMQSSEESGVCNTCYMFNHRPNSLNAGSLWGRPFYILREAWNILNAIAEGKIESGDEKKLNALKGETMAVIALCQFDLTRCFGYPYTKDKGASLGAPLIDHLVGTYENPPRSTVAQAYDFIIETLEEAVTLMSEEKNNGRMNKYAARALLARIYLYHDDNRKAFDLADQLIKDADTSGSYALYPHEKYVAAWSVEAKFGSESFFEIANSVDDTPGRDSWGYLLNWYGYQKGFVTQKYAEQMLADPGDVRGHLLEENKYAGKTVWWLYKLRGTDLKTAPLECNNVVLRLSEVYLIAAEAGCKLGGDAAVQGLGYLNEIVKRGNPDNEVTMADYTLDRVLDERSKELVGEGHRFFDLLRNGKTIVRKGGYHLPSVDEEVDWDFYKCVLPIPEDQFIFSPEMEQNPGYPKN
- glycan array binding signal (z-score) (Fuc(a1-2)Gal): -0.335
- glycan array binding signal (z-score) [1]: -0.817
- glycan array binding signal (z-score) [2]: -0.084
- glycan array binding signal (z-score) [3]: -0.605
- glycan array binding signal (z-score) [4]: 0.151
- glycan array binding signal (z-score) [5]: -0.75
- glycan array binding signal (z-score) [6]: 0.583
- glycan array binding signal (z-score) [7]: 0.709
- glycan array binding signal (z-score) [8]: 3.09
- glycan array binding signal (z-score) [9]: 1.47
- glycan array binding signal (z-score) (Gal(b1-2)Gal): 0.817
- glycan array binding signal (z-score) [10]: 0.157
- glycan array binding signal (z-score) (Gal(b1-4)Glc): -0.177
- glycan array binding signal (z-score) [11]: 0.328
- glycan array binding signal (z-score) [12]: 1.61
- glycan array binding signal (z-score) [13]: 1.2
- glycan array binding signal (z-score) (Gal3S(b1-4)Glc6S): 0.273
- glycan array binding signal (z-score) (Gal3S6S(b1-4)GlcNAc): 0.512
- glycan array binding signal (z-score) (Gal3S6S(b1-4)GlcNAc6S): 1.05
- glycan array binding signal (z-score) [14]: -0.347
- glycan array binding signal (z-score) (GalNAc(b1-3)GlcNAc): 0.085
- glycan array binding signal (z-score) (GalNAc(b1-4)Gal(b1-4)Glc): 0.362
- glycan array binding signal (z-score) [15]: -0.336
- glycan array binding signal (z-score) (Glc(a1-6)Glc(a1-6)Glc): -0.638
- glycan array binding signal (z-score) (GlcNAc(b1-3)Fuc): 1.16
- glycan array binding signal (z-score) [16]: 1.89
- glycan array binding signal (z-score) [17]: 0.909
- glycan array binding signal (z-score) [18]: 1.77
- glycan array binding signal (z-score) [19]: -0.501
- glycan array binding signal (z-score) [20]: 0.135
- glycan array binding signal (z-score) [21]: 1.58
- glycan array binding signal (z-score) [22]: -0.426
- glycan array binding signal (z-score) [23]: 2.06
- glycan array binding signal (z-score) [24]: 0.976
- glycan array binding signal (z-score) [25]: 1.59
- glycan array binding signal (z-score) [26]: -0.074
- glycan array binding signal (z-score) [27]: -0.742
- glycan array binding signal (z-score) [28]: 1.68
- glycan array binding signal (z-score) [29]: -0.532
- glycan array binding signal (z-score) [30]: -0.283
- glycan array binding signal (z-score) [31]: 19.1
